The nature of experiment [1]: ATG_CRE_CIS: Attagene CIS-FACTORIAL HepG2 Assay for human cAMP Responsive Element (CRE) binding protein 3 (AID 2282926). The settings on record: HepG2 CRE cis-reporter, Attagene multiplexed mRNA; actives raise or lower the signal. The method in brief: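 Liver-derived HepG2, transfected with a CRE-containing reporter panel, exposed 24 h; transcript levels sized and quantified by capillary electrophoresis of labelled amplicons; signal changes either way referenced to vehicle.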

The nature of experiment [2]: ATG_CMV_CIS: Attagene CIS-FACTORIAL HepG2 Assay for human CMV (Internal Marker) (AID 2282928).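 Note: endpoint acts as a background internal control marker rather than a target.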 To be noted: HepG2 CMV promoter reporter, transcription factor profiling; actives raise or lower the signal. The procedure, abridged:
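Bidirectional fits against DMSO are applied to reporter mRNA, read by RT-PCR with capillary electrophoresis, from HepG2 cells exposed 24 h. The endpoint serves as an internal CMV background marker within the cis-factorial reporter panel.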

Experiment [3] is described as follows: ATG_DR4_LXR_CIS: Attagene CIS-FACTORIAL HepG2 Assay for human Liver X Receptor (LXR), DR4 submotif (AID 2282929). The settings on record: HepG2 Attagene DR4 cis-reporter, mRNA transcription; actives raise or lower the signal. The method in brief: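 DR4 cis-reporter in HepG2, 24 h exposure. Detection: RT-PCR, 6-FAM labelling, CE fragment analysis. Endpoint fitted bidirectionally, DMSO = baseline.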

Experiment [4] deals with Aryl hydrocarbon receptor (Homo sapiens) (UniProt P35869). Nature of the experiment: ATG_Ahr_CIS: Attagene CIS-FACTORIAL HepG2 Assay for human Aryl Hydrocarbon Receptor (Ahr) (AID 2282930). The settings on record: HepG2 AhR cis-factorial reporter transcription; actives raise or lower the signal. The procedure, abridged: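 Endogenous factor activity is tracked through cis-promoter reporter units transfected into HepG2 cells. Transcript levels at 24 h are read by fluorescent RT-PCR and capillary electrophoresis, with activity in either direction scored relative to DMSO.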

Experiment [5] is described as follows: ATG_AP_1_CIS: Attagene CIS-FACTORIAL HepG2 Assay for human Activator Protein 1 (AP-1) (AID 2282931). To be noted: HepG2 Attagene cis-factorial AP-1 reporter mRNA; actives raise or lower the signal. The method in brief: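 Cis-regulated reporter units transiently expressed in HepG2 report endogenous transcription-factor activity. Signal: reporter mRNA at 24 h, via RT-PCR and fluorescent capillary electrophoresis. Endpoint derived by bidirectional fitting, DMSO as negative control.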

Experiment [6] is described as follows: ATG_AP_2_CIS: Attagene CIS-FACTORIAL HepG2 Assay for human Activator Protein 2 (AP-2) (AID 2282932). The settings on record: HepG2 AP-2 cis-reporter, Attagene transcription factor profiling; actives raise or lower the signal. The method in brief: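 Liver-derived HepG2 line, cis-reporter system measuring endogenous factors; 24 h dosing; reporter mRNA detected by fluorescent RT-PCR and capillary electrophoresis.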

The nature of experiment [7]: ATG_BRE_CIS: Attagene CIS-FACTORIAL HepG2 Assay for human Bone Morphogenetic Protein (BMP) Response Element (BRE) (AID 2282933). To be noted: HepG2 BMP response element reporter, Attagene transcription factor profiling; actives raise or lower the signal. The procedure, abridged:
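A HepG2 multiplex reporter system measured inducible reporter mRNA 24 h post-dosing. Detection: RT-PCR, 6-FAM primer extension, HpaI digestion, capillary electrophoresis. Activity fitted bidirectionally relative to DMSO.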

Experiment [8] addresses Retinoic acid receptor alpha (Homo sapiens) (UniProt P10276). Nature of the experiment: ATG_DR5_RAR_CIS: Attagene CIS-FACTORIAL HepG2 Assay for human Retinoic Acid Receptor Alpha (RARE), DR5 submotif (AID 2282934).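 For AC50: reporter responds to endogenous RAR alpha beta and gamma in HepG2 not RARA alone.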 To be noted: HepG2 Attagene cis-factorial RARE DR5 reporter, mRNA; actives raise or lower the signal. The procedure, abridged: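 After 24 h of chemical exposure, transiently transfected HepG2 cells were lysed for total RNA; the DR5-regulated reporter transcript was quantified via RT-PCR and capillary electrophoresis, with activity fitted bidirectionally against DMSO.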

For experiment [9], the target named is Transcription factor E2F1 (Homo sapiens) (UniProt Q01094). Nature of the experiment: ATG_E2F_CIS: Attagene CIS-FACTORIAL HepG2 Assay for human E2F Transcription Factor 1 (AID 2282935). To be noted: HepG2 Attagene cis-reporter, E2F reporter RNA transcripts; actives raise or lower the signal. The procedure, abridged: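 Liver-derived HepG2 cells expressing transfected promoter-driven reporter units received test chemical for 24 hours. Signal gains or losses were fitted bidirectionally against DMSO.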

Experiment [10] is described as follows: ATG_E_Box_CIS: Attagene CIS-FACTORIAL HepG2 Assay for human Enhancer Box (E-box) (AID 2282936). The settings on record: HepG2 E-box cis-reporter transcription, actives raise or lower the signal. The method in brief:
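In this cell-based setup, HepG2 cells bearing transfected promoter-driven reporter units were exposed to chemicals for 24 h; reporter transcripts were amplified, 6-FAM-labelled, cut with HpaI and sized by capillary electrophoresis.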

Experiment [11] concerns the target CCAAT/enhancer-binding protein beta (Homo sapiens) (UniProt P17676). Description: ATG_C_EBP_CIS: Attagene CIS-FACTORIAL HepG2 Assay for human CCAAT/Enhancer Binding Protein (C/EBP) beta (AID 2282927). The settings on record: HepG2 Attagene cis-factorial transcription factor reporter; actives raise or lower the signal. The method in brief: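 HepG2, transient MRTU transfection, 24 h treatment. RT-PCR plus CE fluorescence; DMSO negative control, bidirectional fit.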

Calls of active or inactive are those of the source. Rule for the calls: active = hit-call score of the fitted dose curve at least 0.9, where 1 is the maximum; inactive = score below 0.9.

Sequence of Transcription factor E2F1 (Homo sapiens) (Q01094 whole entry, looked up): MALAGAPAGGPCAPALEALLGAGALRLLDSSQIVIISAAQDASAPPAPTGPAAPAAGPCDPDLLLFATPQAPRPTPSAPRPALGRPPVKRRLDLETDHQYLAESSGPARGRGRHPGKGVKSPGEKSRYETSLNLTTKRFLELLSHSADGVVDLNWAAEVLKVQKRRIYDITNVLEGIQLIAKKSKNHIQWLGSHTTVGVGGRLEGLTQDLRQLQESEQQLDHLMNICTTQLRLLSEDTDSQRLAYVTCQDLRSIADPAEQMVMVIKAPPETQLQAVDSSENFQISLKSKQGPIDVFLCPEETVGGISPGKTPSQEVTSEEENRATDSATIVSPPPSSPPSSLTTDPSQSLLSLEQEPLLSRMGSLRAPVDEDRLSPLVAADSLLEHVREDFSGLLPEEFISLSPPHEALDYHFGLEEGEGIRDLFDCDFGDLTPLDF
Sequence of Aryl hydrocarbon receptor (Homo sapiens) (P35869 whole entry, looked up): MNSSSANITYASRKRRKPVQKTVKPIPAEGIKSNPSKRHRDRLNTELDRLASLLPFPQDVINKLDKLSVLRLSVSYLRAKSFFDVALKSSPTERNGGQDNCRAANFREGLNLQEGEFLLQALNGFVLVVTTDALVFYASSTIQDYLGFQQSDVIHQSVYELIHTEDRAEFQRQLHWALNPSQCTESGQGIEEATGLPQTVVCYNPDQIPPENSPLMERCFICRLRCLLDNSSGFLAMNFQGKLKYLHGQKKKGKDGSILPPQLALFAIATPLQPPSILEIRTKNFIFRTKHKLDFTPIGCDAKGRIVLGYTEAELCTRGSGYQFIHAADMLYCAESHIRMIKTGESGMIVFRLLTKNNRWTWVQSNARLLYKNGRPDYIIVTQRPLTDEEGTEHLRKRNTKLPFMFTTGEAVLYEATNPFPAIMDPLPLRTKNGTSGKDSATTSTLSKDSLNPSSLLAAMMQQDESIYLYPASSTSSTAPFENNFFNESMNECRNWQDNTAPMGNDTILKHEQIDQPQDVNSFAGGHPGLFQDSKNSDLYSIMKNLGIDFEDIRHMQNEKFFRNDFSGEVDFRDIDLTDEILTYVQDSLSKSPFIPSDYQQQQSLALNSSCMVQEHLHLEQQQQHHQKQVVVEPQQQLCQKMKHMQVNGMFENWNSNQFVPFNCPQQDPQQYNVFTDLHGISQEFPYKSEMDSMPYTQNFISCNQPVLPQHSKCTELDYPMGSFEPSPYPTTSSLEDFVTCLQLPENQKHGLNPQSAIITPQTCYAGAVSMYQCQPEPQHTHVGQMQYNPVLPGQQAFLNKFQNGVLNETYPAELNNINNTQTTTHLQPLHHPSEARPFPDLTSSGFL
Sequence of Retinoic acid receptor alpha (Homo sapiens) (P10276 whole entry, looked up): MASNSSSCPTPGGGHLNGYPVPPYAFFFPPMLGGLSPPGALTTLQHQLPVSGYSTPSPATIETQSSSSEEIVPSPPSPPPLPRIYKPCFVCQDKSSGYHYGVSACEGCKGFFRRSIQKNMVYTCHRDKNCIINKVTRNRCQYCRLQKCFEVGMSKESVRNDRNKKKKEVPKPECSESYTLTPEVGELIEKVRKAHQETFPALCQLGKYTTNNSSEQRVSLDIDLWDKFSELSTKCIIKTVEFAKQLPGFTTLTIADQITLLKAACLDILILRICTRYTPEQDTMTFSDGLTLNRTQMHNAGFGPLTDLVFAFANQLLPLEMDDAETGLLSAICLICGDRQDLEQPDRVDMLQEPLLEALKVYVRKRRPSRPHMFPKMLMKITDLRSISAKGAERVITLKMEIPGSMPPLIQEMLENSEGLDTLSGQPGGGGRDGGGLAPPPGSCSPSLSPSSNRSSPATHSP
Sequence of CCAAT/enhancer-binding protein beta (Homo sapiens) (P17676 whole entry, looked up): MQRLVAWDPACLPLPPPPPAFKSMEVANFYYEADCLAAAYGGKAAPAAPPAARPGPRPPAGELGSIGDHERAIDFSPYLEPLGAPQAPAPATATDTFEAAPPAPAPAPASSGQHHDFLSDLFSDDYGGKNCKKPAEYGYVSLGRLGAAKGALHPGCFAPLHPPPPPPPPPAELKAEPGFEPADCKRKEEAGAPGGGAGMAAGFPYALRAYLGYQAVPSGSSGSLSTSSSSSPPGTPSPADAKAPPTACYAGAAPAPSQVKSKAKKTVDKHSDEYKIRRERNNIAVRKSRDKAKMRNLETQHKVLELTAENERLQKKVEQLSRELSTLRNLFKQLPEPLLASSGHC

`Cc1cc(Cl)ccc1OCCCC(=O)O`: the call in experiment [1], in experiment [2], in [3], in [4], in [5] and in experiment [6] was inactive. Also, the compound was classed as inactive in [7], in experiment [8], in experiment [9] and in experiment [10].
As to `CC[N+](CC)(CC)CC`, the compound was classed as inactive in experiment [1], in experiment [2], in [3], in [4], in experiment [5] and in experiment [6]. Besides, the result in experiment [7], in [8], in experiment [9] and in experiment [10] was inactive.
In general, AC50 refers to the concentration giving half of the maximal activity seen. Take `O=S(=O)(Oc1ccc(Cl)cc1)c1ccc(Cl)cc1`: the result in experiment [1], in experiment [4], in experiment [7], in experiment [8], in experiment [9] and in experiment [10] was inactive. The values for the concentration at half-maximal activity (AC50) in [2], in experiment [3] and in [5] were 49 µM (active), 34.9 µM (active) and 32.6 µM (active), respectively.
Regarding `CC(=O)C(F)(F)C(F)(F)F`, the result in [1], in experiment [11], in experiment [2], in experiment [4], in experiment [5] and in experiment [7] was inactive. The compound was called inactive in [9] and in experiment [10].
On to `CCOc1cc(C=O)ccc1O`, for which the result in experiment [1], in experiment [2], in [3], in experiment [6], in experiment [7] and in experiment [8] was inactive. In addition, the call in [9] and in experiment [10] was inactive.
As to `CCOCn1c(-c2ccc(Cl)cc2)c(C#N)c(Br)c1C(F)(F)F`, the AC50 is 1.2 µM (active) in experiment [1]; 8.63 µM (active) in experiment [3]; 170 µM (active) in experiment [4]; 3.76 µM (active) in [6]; 1.1 µM (active) in experiment [7]; 0.518 µM (active) in experiment [8]. For the same compound, the result in experiment [2], in [5], in experiment [9] and in [10] was inactive.
For the compound `Cc1cc(C(F)(C(F)(F)F)C(F)(F)F)ccc1NC(=O)c1cccc(I)c1C(=O)NC(C)(C)CS(C)(=O)=O`, the compound was called inactive in experiment [1], in [2], in experiment [3], in [4], in [6] and in experiment [7]. The result in experiment [8], in [9] and in experiment [10] was inactive.
Turning to `Nc1ccc(-c2ccccc2)cc1`, the compound was called inactive in experiment [1], in experiment [2], in [3], in [4], in experiment [5] and in [6]. The compound was classed as inactive in experiment [7], in experiment [8], in experiment [9] and in [10].
As to `COc1ccc([N+](=O)[O-])cc1O`, the result in experiment [1], in experiment [2], in experiment [3], in [4], in experiment [5] and in experiment [6] was inactive. Moreover, the compound was classed as inactive in experiment [7], in experiment [8], in [9] and in experiment [10].
Regarding `CN(N=O)c1ccc([N+](=O)[O-])cc1`, the call in experiment [1], in experiment [2], in experiment [3], in experiment [5], in experiment [7] and in experiment [8] was inactive. The compound was classed as inactive in [9] and in experiment [10]. Moreover, the AC50 in [4] is 26.8 µM (active).
As for `C=CC(F)(C(F)(F)F)C(F)(F)C(F)(F)F` (centres undefined), the outcome in [1], in experiment [2], in experiment [4], in experiment [5], in experiment [6] and in experiment [7] was inactive. Further, the outcome in [8], in experiment [9] and in experiment [10] was inactive.
In the case of `CN(C)c1ccc(N=O)cc1`, the result in experiment [1], in experiment [6], in [7], in experiment [8] and in [9] was inactive. The AC50 is 7.81 µM (active) in experiment [2], 9.26 µM (active) in [3], 8.04 µM (active) in [4] and 10.3 µM (active) in experiment [10].
As for `Nc1cccnc1`, the outcome in experiment [1], in [11], in [2], in experiment [4], in experiment [6] and in experiment [7] was inactive. In addition, the compound was called inactive in experiment [8], in experiment [9] and in [10].
Regarding `CCCCN(CCCC)C(=S)[S-].CCCCN(CCCC)C(=S)[S-].[Ni+2]`, the outcome in experiment [1], in experiment [11], in experiment [2], in experiment [4], in [6] and in [7] was inactive. Further, the result in experiment [8], in experiment [9] and in experiment [10] was inactive.
With `C[C@H]1C(=O)O[C@@H]2CCN3CC=C(COC(=O)[C@](C)(O)[C@]1(C)O)[C@H]23`, the compound was called inactive in experiment [1], in [11], in experiment [2], in [4], in experiment [7] and in [8]. Also, the result in experiment [9] and in experiment [10] was inactive.
In the case of `CCOC(=O)CCN(SN(C)C(=O)Oc1cccc2c1OC(C)(C)C2)C(C)C`, the outcome in [1], in experiment [2], in experiment [4], in experiment [6], in experiment [8] and in [9] was inactive. Also, the outcome in experiment [10] was inactive. Besides, the AC50 in experiment [3] was 100 µM (active); in [5] it was 151 µM (active); in experiment [7] it was 163 µM (active).
In the case of `O=S(=O)(c1ccc(Cl)cc1)c1cc(Cl)c(Cl)cc1Cl`, the AC50 in experiment [1] is 37.8 µM (active); in [2], 42.5 µM (active); in [3], 40.9 µM (active); in experiment [8], 100 µM (active). The compound was called inactive in experiment [4], in experiment [5], in [6], in [7] and in experiment [10].
With `O=[N+]([O-])c1c2ccccc2cc2ccccc12`, the compound was called inactive in experiment [1], in experiment [2], in [3], in experiment [4], in [5] and in experiment [6]. Also, the call in experiment [7], in experiment [8] and in experiment [10] was inactive.
Consider `CC(C)(C)c1ccc(CCOc2ncnc3ccccc23)cc1`, for which the outcome in [1], in experiment [2], in experiment [3], in [4], in [5] and in experiment [6] was inactive. Further, the compound was called inactive in experiment [7], in [8], in [9] and in experiment [10].
Turning to `CC(c1ccccc1)(c1ccc(O)cc1)c1ccc(O)cc1`, the compound was classed as inactive in [1], in experiment [2], in [4], in experiment [7] and in experiment [9]. For the same compound, the AC50 is 11.1 µM (active) in [3], 7.98 µM (active) in experiment [5] and 16.9 µM (active) in experiment [10].
As to `CCOC(=O)C(SP(=S)(OC)OC)c1ccccc1` (centres undefined), the compound was called inactive in experiment [1], in [2], in experiment [3], in experiment [4], in experiment [5] and in experiment [6]. Further, the call in experiment [7], in experiment [9] and in experiment [10] was inactive.
As for `O=C1c2ccccc2C(=O)C1C(=O)C(c1ccccc1)c1ccc(Cl)cc1` (centres undefined), the AC50 in experiment [1] was 27.5 µM (active); in experiment [2] it was 13.7 µM (active); in [4], 8.72 µM (active); in experiment [7], 5.02 µM (active). The call in [3], in [6], in experiment [9] and in [10] was inactive.
For `NC(=O)CCl`, the compound was called inactive in [1], in experiment [2], in [3], in experiment [4], in experiment [5] and in experiment [6]. The outcome in experiment [7], in experiment [8] and in [10] was inactive.

These data come from PubChem BioAssay (EPA / NIEHS).
